Structures are written as SMILES. Records with an inconclusive call do not appear. Active and inactive are the calls of the source. Calls come from the whole dose curve; as a rule, active = well fitted cell-killing curve with a large enough effect in the repeat runs; inconclusive = weak or mixed curves, or effect the other way; inactive = flat fitted curve, though single readings scatter.
% is set by controls: 0 for no effect and ±100 for the full control effect; potency is the fitted concentration of half-maximal effect.

The assay in a line: Caspase-3/7 induction in HepG2 cells by small molecules, qHTS cell viability counter screen (AID 1346981). Note: nearly all actives have a fitted effect of over 30% in size. The conditions noted are these: CellTiter-Fluor fluorescence, 17 h; series mostly up to 92.4 µM; activity change, negative = cytotoxicity: at the top concentration. The procedure, abridged: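 Wild-type HepG2 cells (2,000/well) were allowed to settle for 5 hr at 37 C, 5% CO2, then dosed with compounds in DMSO by pin transfer. After 16 hr at 37 C, CellTiter-Fluor was added and fluorescence read 1 hr later.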
On the technique in general: qHTS replaces the single test concentration by a dilution series.
For `CCN(CC)C(=O)/C(C#N)=C/c1cc(O)c(O)c([N+](=O)[O-])c1`, the Potency is 29.8 µM (active).
As for `O=C(O)CN1C(=O)c2cccc3cccc(c23)C1=O`, the “activity change, negative = cytotoxicity” value is 11.9% [at 42.5 µM] (inactive).
As for `CCOC(=O)c1c(N)sc2c1CCN(Cc1ccccc1)C2`, the “activity change, negative = cytotoxicity” value is -2.76% [at 42.5 µM] (inactive).
With `CC[C@@H](CO)NCCN[C@@H](CC)CO`, the “activity change, negative = cytotoxicity” value is 1.31% [at 42.5 µM] (inactive).
On the same count and under the same terms, then `CCOC(=O)c1ccc(NC(=O)CN2CCCCC2)cc1`, with -1.05% [at 42.5 µM] (inactive).
The same measure, in the same setting: the figure for `CC(=O)OCC(C)C` is 10.9% (inactive); for `Cc1cn([C@H]2C[C@H](F)[C@@H](CO)O2)c(=O)[nH]c1=O` it is 5.66% [at 42.5 µM] (inactive); for `O=S(=O)(O)CO` it is 5.06% (inactive).
Take `COC(=O)Nc1nc2ccc(C(=O)C3CC3)cc2[nH]1`: the “activity change, negative = cytotoxicity” value was 0.134% [at 42.5 µM] (inactive).
As for `CCCCCCCCCCCSCC(=O)O`, the “activity change, negative = cytotoxicity” value was 0.798% (inactive).
On to `CC(C)C(O)C(C)(C)CO` (stereo unspecified), for which the “activity change, negative = cytotoxicity” value was 5.68% (inactive).
Same read-out and setting: then `CC(CCc1ccc(O)cc1)NCCc1ccc(O)c(O)c1` (stereo unspecified), with -0.247% [at 42.5 µM] (inactive); and `COc1cc(NC(C)CCCN)c2ncccc2c1` (stereo unspecified), with -12.5% [at 42.5 µM] (inactive).
Still for that read-out and setting: then `Cc1ccccc1S(N)(=O)=O`, with 4.22% (inactive).
Same read-out and setting: then `COc1cc(S(=O)(=O)Nc2ccccc2)c(OC)cc1N`, with 3.38% (inactive).
As to `COC1CCC=CO1` (stereo unspecified), the “activity change, negative = cytotoxicity” value is 4.02% (inactive).
Turning to `O=C1NC(=O)c2cccc3cccc1c23`, the “activity change, negative = cytotoxicity” value is 4.06% (inactive).
For the molecule `c1ccc2sc(SSc3nc4ccccc4s3)nc2c1`, the activity change, negative = cytotoxicity is 0.175% [at 19 µM] (inactive).
Still for that read-out and setting: the figure for `NC(=O)c1ccccc1[N+](=O)[O-]` is 3.27% (inactive).
Turning to `COc1cc(NCc2ccc3nc(N)nc(N)c3c2C)cc(OC)c1OC`, the Potency is 26.6 µM (active).
Take `O=C1OC(=O)c2c(Br)c(Br)c(Br)c(Br)c21`: the “activity change, negative = cytotoxicity” value was -10.5% (inactive).
On to `CCCCCC`, for which the “activity change, negative = cytotoxicity” value was 3.02% (inactive).
Same read-out and setting: then `CC[C@H]1OC(=O)[C@H](C)[C@@H](O[C@H]2C[C@@](C)(OC)[C@@H](O)[C@H](C)O2)[C@H](C)[C@@H](O[C@@H]2O[C@H](C)C[C@H](N(C)C)[C@H]2O)[C@](C)(O)C[C@@H](C)CN(C)[C@H](C)[C@@H](O)[C@]1(C)O`, with -25.2% [at 42.5 µM] (inactive); and `c1ccc(CCCc2ccncc2)cc1`, with 1.39% (inactive).
On the same count and under the same terms, then `CC(C)c1ccc(C(=O)N=C(N)N)cc1S(C)(=O)=O`, with 2.34% [at 42.5 µM] (inactive).
With `Cc1ccc2c(c1[N+](=O)[O-])C(=O)c1ccccc1C2=O`, the Potency was 3 µM (active).
In the case of `O=c1[nH]c2cc(C(F)(F)F)c(N3CCOCC3)cc2n(CP(=O)(O)O)c1=O`, the “activity change, negative = cytotoxicity” value is 4.76% [at 42.5 µM] (inactive).
Turning to `C1CCCCC1`, the “activity change, negative = cytotoxicity” value is -0.492% (inactive).
The same measure, in the same setting: the figure for `C1=CCC2CC=CC2C1` (stereo unspecified) is 1.31% (inactive).
`CN1CCCN(C(c2ccccc2)c2ccc(Cl)cc2)CC1` (stereo unspecified): the Potency was 23.7 µM (active).
Regarding `CC(CN(CCN(CC(C)OCCO)CC(C)OCCO)CC(C)OCCO)OCCO` (stereo unspecified), the “activity change, negative = cytotoxicity” value is -6.72% (inactive).

(Values after PubChem BioAssay (Tox21).)
